# Source: the supplement of paper PMC6607015
# Where a name gives a salt, the structure may show the parent alone.
# Experiments:
# Settings in all cases: compound concentration in added solution (µM; 5 µl added to 20 µl cells): 10; 18 h
# A431 [1] = experiment: LBPA endosome anti-LBPA integrated intensity (sum per cell), Z-score; higher = more LBPA staining
# Summary of the method: (§1)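 Four 20× images per well were taken of HeLa MZ or A431 cells that had been seeded at 3,500 per well in 20 µl onto 5 µl of 10 µM compound solution in duplicate 384-well imaging plates. Before imaging, cells were incubated 18 h, fixed in 4% PFA and stained with 6C4 anti-LBPA antibody, filipin, propidium iodide and CellTracker green. Values are Z-scores normalised in AcuityXpress from MetaXpress-derived per-cell integrated LBPA or filipin intensity, either whole-cell or within LBPA endosomes.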
# HeLa MZ [2] = experiment: as above
# Summary of the method: as §1
# A431 [3] = experiment: whole-cell filipin (free cholesterol) integrated intensity, Z-score; higher = more cholesterol staining
# Summary of the method: as §1
# HeLa MZ [4] = experiment: as above
# Summary of the method: as §1
# A431 [5] = experiment: filipin (cholesterol) integrated intensity within LBPA endosomes, Z-score; higher = more cholesterol in LBPA endosomes
# Summary of the method: as §1
# HeLa MZ [6] = experiment: as above
# Summary of the method: as §1
SMILES,LBPA endosome anti-LBPA integrated intensity (z-score) (A431 [1]),LBPA endosome anti-LBPA integrated intensity (z-score) (HeLa MZ [2]),whole-cell filipin (z-score) (A431 [3]),whole-cell filipin (z-score) (HeLa MZ [4]),filipin (z-score) (A431 [5]),filipin (z-score) (HeLa MZ [6])
O=C(O)c1ccccc1C(=O)Nc1ccc(S(=O)(=O)Nc2nccs2)cc1 [Phthalylsulfathiazole],-0.455,-0.249,-0.41,-0.101,-0.471,-0.557
COc1cc2nc(N3CCN(C(=O)C4CCCO4)CC3)nc(N)c2cc1OC (centres undefined) [Terazosin hydrochloride],-0.178,0.906,-0.323,-0.357,-0.379,0.00198
COc1cc(N)c(Cl)cc1C(=O)NC1CCN(Cc2ccccc2)CC1 [Clebopride maleate],0.365,2.01,-0.171,0.217,0.0875,0.539
CCc1nn(CCCN2CCN(c3cccc(Cl)c3)CC2)c(=O)n1CCOc1ccccc1 [Nefazodone HCl],0.334,2.39,0.625,0.969,0.483,1.14
N#Cc1ccc(C(c2ccc(C#N)cc2)n2cncn2)cc1 [Letrozole],-0.371,0.276,0.375,0.337,-0.552,-0.548
COc1ccccc1O [Guaiacol],-0.278,0.0632,0.299,-0.2,-0.335,-0.255
CC(C)(C)NC[C@H](O)c1ccc(O)c(CO)c1 [Levalbuterol hydrochloride],-0.401,-1.22,0.171,-0.774,-0.471,-0.476
Cc1cnc(NC(=O)C2=C(O)c3ccccc3S(=O)(=O)N2C)s1 [Meloxicam],-0.49,0.298,-0.567,-0.195,-0.477,-0.459
Cc1ccccc1OCC(O)CO (centres undefined) [Mephenesin],-0.324,0.139,-0.27,0.183,-0.409,-0.223
C[N+](C)(C)CCOC(N)=O [Carbachol],-0.538,-0.848,-0.548,-0.381,-0.44,-0.42
C#Cc1cccc(Nc2ncnc3cc(OCCOC)c(OCCOC)cc23)c1 [Erlotinib],1.24,2.03,-0.02,0.532,0.124,0.831
CC(C(=O)O)c1cccc(C(=O)c2ccccc2)c1 (centres undefined) [Ketoprofen],-0.482,-0.219,-0.803,-0.835,-0.552,-0.545
O=C(NCCO[N+](=O)[O-])c1cccnc1 [Nicorandil],-0.51,-0.536,-0.699,-0.868,-0.497,-0.545
CC(C)N1CCN(c2ccc(OCC3COC(Cn4cncn4)(c4ccc(Cl)cc4Cl)O3)cc2)CC1 (centres undefined) [Terconazole],3.33,2.49,1.58,1.5,3.31,4.7
COC(=O)[C@H]1[C@H]2C[C@@H]3c4[nH]c5cc(OC)ccc5c4CCN3C[C@H]2C[C@@H](OC(=O)c2cc(OC)c(OC)c(OC)c2)[C@@H]1OC [Reserpine],3.11,2.24,2.19,1.75,2.34,1.96
CCc1cccc2c3c([nH]c12)C(CC)(CC(=O)O)OCC3 (centres undefined) [Etodolac],-0.65,-1.97,-0.842,-0.545,-0.553,-0.628
CC(C)c1c(C(=O)Nc2ccccc2)c(-c2ccccc2)c(-c2ccc(F)cc2)n1CC[C@@H](O)C[C@@H](O)CC(=O)O [Atorvastatin],-0.737,-0.992,-0.0189,-0.402,-0.543,-0.45
C[N+]1(C)CCC(OC(=O)C(O)(c2ccccc2)C2CCCC2)C1 (centres undefined) [Glycopyrrolate],-0.432,-0.329,-0.296,-0.075,-0.498,-0.443
COc1ccc(CCN(C)CCCC(C#N)(c2ccc(OC)c(OC)c2)C(C)C)cc1OC (centres undefined) [Verapamil hydrochloride],2.51,2.93,2.24,0.413,2.46,1.49
Cc1oncc1C(=O)Nc1ccc(C(F)(F)F)cc1 [Leflunomide],-0.572,-0.48,-0.143,-0.573,-0.693,-0.555
CC(=O)[C@H]1CC[C@H]2[C@@H]3CCC4=CC(=O)CC[C@]4(C)[C@H]3CC[C@]12C [Progesterone],2.4,0.628,1.62,0.873,2.26,0.759
Nc1ccc(O)c(C(=O)O)c1 [Mesalamine],-0.0986,0.304,0.385,0.263,-0.341,-0.247
CCCNC(C)(C)COC(=O)c1ccccc1 [Meprylcaine hydrochloride],-0.522,-0.427,-0.299,-0.094,-0.429,-0.419
Cc1cnc(C(=O)O)c[n+]1[O-] [Acipimox],-0.468,-0.426,-0.532,-0.464,-0.503,-0.519
C[C@]12CC[C@@H]3c4ccc(O)cc4CC[C@H]3[C@@H]1CCC2=O [Estrone],-0.124,0.505,-0.166,-0.0664,-0.236,-0.151

SMILES,LBPA endosome anti-LBPA integrated intensity (z-score) (A431 [1]),LBPA endosome anti-LBPA integrated intensity (z-score) (HeLa MZ [2]),whole-cell filipin (z-score) (A431 [3]),whole-cell filipin (z-score) (HeLa MZ [4]),filipin (z-score) (A431 [5]),filipin (z-score) (HeLa MZ [6])
C=C1c2c(Cl)ccc(O)c2C(=O)C2=C(O)[C@]3(O)C(=O)C(C(N)=O)=C(O)[C@@H](N(C)C)[C@@H]3[C@@H](O)[C@H]12.O=C(O)c1cc(S(=O)(=O)O)ccc1O [Meclocycline sulfosalicylate],-0.505,-0.19,-0.811,-1.34,-0.554,-0.823
N=C(N)NC(=O)c1nc(Cl)c(N)nc1N [Amiloride hydrochloride dihydrate],-0.438,-0.561,-0.785,-0.475,-0.486,-0.551
COc1c(N2CCNC(C)C2)c(F)cc2c(=O)c(C(=O)O)cn(C3CC3)c12 (centres undefined) [Gatifloxacin],-0.517,0.0619,-0.124,0.333,-0.446,0.0101
CCC1NC(=O)c2cc(S(N)(=O)=O)c(Cl)cc2N1 (centres undefined) [Quinethazone],-0.328,-1.04,0.366,0.147,-0.404,-0.386
CNCCC=C1c2ccccc2CCc2ccccc21 [Nortriptyline hydrochloride],3.79,1.4,1.95,1.82,3.53,3.69
O=C(N[C@H](CO)[C@H](O)c1ccc([N+](=O)[O-])cc1)C(Cl)Cl [Chloramphenicol],-0.509,-0.731,-0.952,-1.01,-0.558,-0.762
CC(C)Cn1cnc2c(N)nc3ccccc3c21 [Imiquimod],0.0371,0.531,0.233,0.058,-0.267,-0.158
CCOC(=O)C1=C[C@]2(CC)CCCN3CCc4c(n1c1ccccc41)[C@@H]32 [Vinpocetine],-0.0891,0.52,-0.413,-0.464,-0.326,-0.0256
Nc1nc(N)nc(-c2cc(Cl)ccc2Cl)n1 [Irsogladine maleate],-0.232,0.679,-0.0416,0.316,-0.334,-0.292
CC(=O)N[C@@H](CC(C)C)C(=O)O [N-Acetyl-L-leucine],-0.45,-0.158,-0.322,0.0999,-0.425,-0.357
CC(=O)Nc1nnc(S(N)(=O)=O)s1 [Acetazolamide],-0.546,-1.16,-0.799,-0.564,-0.395,-0.429
CN1C(C(=O)Nc2ccccn2)=C(O)c2ccccc2S1(=O)=O [Piroxicam],-0.541,-0.331,-0.896,-1.08,-0.561,-0.694
Cc1c(Cl)cccc1Nc1ccccc1C(=O)O [Tolfenamic acid],-0.417,-0.76,-0.809,-0.604,-0.464,-0.636
CC(C)(C)NC(=O)[C@H]1CC[C@H]2[C@@H]3CC[C@H]4NC(=O)C=C[C@]4(C)[C@H]3CC[C@]12C [Finasteride],-0.353,-0.576,0.536,0.274,-0.256,-0.306
COC1=C(OC)C(=O)C(CCCCCCCCCCO)=C(C)C1=O [Idebenone],-0.691,-0.73,-0.893,-0.402,-0.585,-0.582
CCCCNc1cc(C(=O)O)cc(S(N)(=O)=O)c1Oc1ccccc1 [Bumetanide],-0.516,-0.493,-0.507,-0.553,-0.588,-0.565
Cc1cc(=O)oc2cc(O)ccc12 [Hymecromone],-0.504,-0.0954,-0.674,-0.684,-0.459,-0.528
NC(=O)c1cccnc1 [Nicotinamide],-0.398,-0.64,-0.512,-0.013,-0.419,-0.499
O=C(O)c1cn(-c2ccc(F)cc2)c2cc(N3CCNCC3)c(F)cc2c1=O [Sarafloxacin],-0.35,-0.0848,0.000583,-0.426,-0.428,-0.434
CC(Oc1ccccc1)C(=O)N[C@@H]1C(=O)N2[C@@H]1SC(C)(C)[C@@H]2C(=O)O (some centres undefined) [Phenethicillin potassium salt],-0.589,-1.24,-0.612,-0.336,-0.493,-0.525
Nc1nc(=O)c2nc(CNc3ccc(C(=O)N[C@@H](CCC(=O)O)C(=O)O)cc3)cnc2[nH]1 [Folic acid],-0.628,-1.15,-0.811,-0.635,-0.597,-0.671
NNCCc1ccccc1 [Phenelzine sulfate],-0.403,-0.966,-0.414,-0.115,-0.439,-0.425
CC(CNC1CCCCC1)OC(=O)c1ccccc1 (centres undefined) [Hexylcaine hydrochloride],-0.125,-0.0338,-0.478,-0.747,-0.345,-0.436
CC(=O)OCC1=C(C(=O)O)N2C(=O)[C@@H](NC(=O)Cc3cccs3)[C@H]2SC1 [Cephalothin sodium salt],-0.468,-0.884,-0.46,-0.115,-0.456,-0.652
